The list is not random: actives were taken first. Their share in the collection is about 6.5%.
FMDV antiviral = High Throughput Screening for Foot and Mouth Disease Virus Antivirals. AID 1159524, 2015. 410,000 compounds, 1.2% hits. FMDV antiviral cell-based qHTS. Potency, µM (highest dose often 57.9 µM), without a hit: at the highest dose activity change, negative = inhibition, most hits filed as inhibitors; calls by dose curve; tested in HEK293T cells; also: read-out not given here; potency is read from the fitted curve at half-maximal effect; nearly all actives have a fitted effect of over 45% in size
Marburg entry inh = qHTS for inhibitors of binding or entry into cells for Marburg Virus; Marburg virus pseudotyped entry inhibition, cell reporter; Potency, µM (doses to about 37.8 µM), for inactives: at the highest dose activity change, negative = inhibition, actives largely listed as inhibitors; 300,000 compounds, 1.8% hits; calls by dose curve; tested in HEK293 cells; also: potency is read from the fitted curve at half-maximal effect
VACV Venus inh = qHTS for Stage-Specific Inhibitors of Vaccinia Orthopoxvirus: Venus Reporter Primary qHTS. Vaccinia virus Venus reporter expression, fluorescence. Potency, µM (top dose mostly 36.5 µM), without a hit: at the highest dose activity change, negative = inhibition, actives largely listed as inhibitors. 330,000 compounds, 0.46% hits. AID 720580, 2013; calls by dose curve; tested in A549 cells; also: potency is read from the fitted curve at half-maximal effect; nearly all actives have a fitted effect of over 30% in size
Lassa entry inh = qHTS for Inhibitors of binding or entry into cells for Lassa Virus | Potency, µM (highest dose often 37.9 µM), without a hit: top-dose activity change, negative = inhibition, actives largely listed as inhibitors | Lassa virus pseudotype entry inhibition, cell reporter | 300,000 compounds, 1.2% hits; calls by dose curve; tested in HEK293 cells; also: potency is read from the fitted curve at half-maximal effect; nearly all actives have a fitted effect of over 50% in size
VACV mCherry inh = qHTS for Stage-Specific Inhibitors of Vaccinia Orthopoxvirus: mCherry Reporter Primary qHTS | Vaccinia virus mCherry reporter infection, fluorescence | Potency, µM (highest dose often 36.5 µM), for the others: top-dose activity change, negative = inhibition, most hits filed as inhibitors | 310,000 compounds, 0.63% hits | AID 720579, 2013; calls by dose curve; tested in A549 cells; also: potency is read from the fitted curve at half-maximal effect; nearly all actives have a fitted effect of over 35% in size
HCMV antiviral = qHTS Assay for inhibitors of the human cytomegalovirus (HCMV). HFF cells, HCMV-luciferase reporter, 72 h; active compounds read low. activity change, negative = inhibition, % at 57.5 µM. 410,000 compounds, 4.5% hits. AID 1259415, 2018; in the data active = activity change below about -60%; inconclusive = no clear call, values can overlap the other calls; inactive = above about -39%
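Steps: HFFs plated, 16 h 37C; compounds added; HCMV-luciferase added to MOI 1 PFU/cell; 72 h 37C; OneGlo reagent, 5 min room temperature; luminescence read, normalized to controls.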
* marks the source's active call; other numbers are inactive results; i = inactive; ? = inconclusive; . = not tested or not shown; [ ] = dose if it differs, or a comment. % is scaled to controls: 0 for no effect and ±100 for the full control effect.

SMILES | FMDV antiviral | Marburg entry inh | VACV Venus inh | Lassa entry inh | VACV mCherry inh | HCMV antiviral
Cc1ccc(-c2csc(NC(=O)c3c(C)noc3C)n2)cc1 | 0% | . | . | . | . | 14
S=C(NCCc1ccccc1)Nc1ccc(Br)cc1 | 29% | ? | -22% | 18% | i | -75*
CC(C)CC(N)c1csc(NC(=O)Nc2ccccc2Cc2ccccc2)n1 (centres undefined) | -19% | . | ? | . | ? | -35
Cc1ccc(NC(=O)COC(=O)/C(=C/c2cccs2)c2cccs2)cc1S(=O)(=O)N(C)C | -17% | ? | -10% | 11µM* | -22% | -40
COc1ccc(S(=O)(=O)N2CCc3ccccc32)cc1OC | 1% | ? | -28% | ? | 6% | -22
N=c1c2c(-c3ccccc3)c(-c3ccccc3)n(Cc3ccco3)c2ncn1CCCO | ? | 5.6µM* | -8% | ? | -7% | -32
O=C(Nc1ccc(Br)cc1)c1ccc(F)c(S(=O)(=O)N2CCc3ccccc32)c1 | ? | . | ? | ? | -16% | -92*
CC(=O)Oc1c(-c2ccccc2)oc2c(CC=C(C)C)c3c(c(OC(C)=O)c2c1=O)C=CC(C)(C)O3 | -6% | . | 16% | . | -2% | .
Cc1nnc2c(SC(C)C)nc3ccccc3n12 | -1% | . | . | . | . | -82*
O=C(Cn1ncc(Cl)c(Cl)c1=O)Nc1ccc2c(c1)OCO2 | 35µM* | . | . | . | . | -102*
CCCC[n+]1c(/C=C/c2c(OC)cc(OC)cc2OC)ccc2ccccc21 | . | . | 126% | . | 10µM* | .
COC(=O)[C@H](Cc1ccccc1)NS(=O)(=O)N[C@@H](Cc1ccccc1)C(=O)OC | 19% | . | 0% | . | i | -62*
COC(=O)C1CCN(Cc2ccc3c(c2)CN(C(=O)c2ccnn2C)CCO3)CC1 | 2% | . | -7% | . | -13% | .
CCn1c(C)c(C(C)=O)c(NCc2ccccc2)nc1=S | 51% | -27% | -8% | 10% | -19% | -81*
CCCCCOCC1CC(C/C(C)=N/NC(N)=S)C(=O)O1 (centres undefined) | -10% | ? | ? | ? | 22µM* | 0
COC(=O)[C@@]1(C=C2c3ccc(OC)cc3[C@@H](OC)[C@@H]2C)[C@@H]2C=CC[C@@H]21 | . | -11%[14.2 µM] | . | . | . | .
COc1cc(N(C(C)=O)c2ccc(O)c(C(=O)O)c2)c2ncccc2c1 | -16% | . | 4% | . | i | 35
Cc1ccc(C(=O)Nc2ccc3ccccc3n2)cc1 | -2% | ? | -10% | ? | -7% | -102*
CC(C)c1ccc(NC(=O)CCCN2C(=S)NC(C)(C)CC2C)cc1 (centres undefined) | 12% | -3%[46.1 µM] | -15% | 0%[46.1 µM] | i | -86*
O=c1oc2ccccc2cc1-c1ccccc1 | 69% | . | . | . | . | -7
CCC(N)C(O)c1ccc(O)c(O)c1 (centres undefined) | -8% | . | -5% | . | -5% | .
C#CCOCCOCCOCCNc1nc(N2CCN(C(=O)CCCCCCCCCCNC(=O)[C@H](CCCCN)n3cc(C[C@@H](C)CC)nn3)CC2)nc(N2CCN(C(=O)CCCCCCCCCCNC(=O)[C@H](CCCCN)n3cc(C[C@@H](C)CC)nn3)CC2)n1 | 40µM* | . | 11µM* | . | ? | .
Cc1ccc(C(=O)/C=C/c2cn(CC(O)CN3CCCCCC3)c3ccccc23)cc1 (centres undefined) | ? | ? | -25% | 6%[46.1 µM] | i | -39
COc1ccc(C(=O)C(C)OC(=O)CN2C(=O)c3ccccc3C2=O)cc1 (centres undefined) | -4% | 12%[46.1 µM] | -13% | 0%[46.1 µM] | i | -18
CCC(=O)Nc1ccc(N2CCOCC2)c(S(=O)(=O)Nc2ccc(OC)cc2)c1 | 106% | -19%[46.1 µM] | 0% | -17% | -4% | -31
SMILES | FMDV antiviral | Marburg entry inh | VACV Venus inh | Lassa entry inh | VACV mCherry inh | HCMV antiviral
CC(C)CN1C(=O)/C(=C/c2ccco2)NC1=S | 15% | 18% | 17% | ? | -4% | -39
CC(=O)O[C@@]12CO[C@@H]1C[C@H](O)[C@@]1(C)C(=O)[C@H](O)C3=C(C)[C@@H](OC(=O)[C@H](O)[C@@H](NC(=O)OC(C)(C)C)c4ccccc4)C[C@@](O)([C@@H](OC(=O)c4ccccc4)[C@H]21)C3(C)C | . | . | ? | . | i | .
CCCCCn1c(NC(=O)c2ccco2)c(C(=O)OCC)c2nc3ccccc3nc21 | ? | 4.5µM* | -29% | ? | -27% | .
CCOC(=O)[C@H]1[C@H]2COc3ccc(C)cc3[C@@H]2N2C(=O)c3ccccc3NC(=O)[C@@]12C | -19% | . | -11% | . | -4% | -34
COc1cc(C2Nc3ccccc3C(=O)N2c2ccc3c(c2)OCCO3)ccc1OCC(C)C (centres undefined) | -11% | ? | -25% | ? | -6%[1.46 µM] | 4
O=C(CN1C(=O)/C(=C/c2ccccc2Cl)SC1=S)NC1C=CS(=O)(=O)C1 (centres undefined) | -12% | ? | -4% | -16%[46.1 µM] | -9% | -64*
COC(=O)C(c1ccc(Br)cc1)(c1cn(C)c2ccccc12)C(Nc1ccccc1)c1ccccc1 (centres undefined) | . | . | . | . | . | -79*
CC1=C(C(=O)Nc2ccccc2)C2(CCCCC2)C(C#N)=C(SCC(N)=O)N1 | -10% | 0% | -9% | -7% | i | 10
CC(=O)c1sc(N/N=C/c2cccc(O)c2)nc1C | 26% | . | -20% | . | -16% | 173
O=C(NC1CCCC1)c1cccc(NC(=O)c2ccco2)c1 | 7% | -5% | . | -1% | . | -107*
CC(OC(=O)c1cccc(-n2cnnn2)c1)c1nc2ccccc2c(=O)[nH]1 (centres undefined) | ? | . | . | . | . | -65*
C[C@@H](NC(=O)c1[nH]cnc1C(=O)Nc1cccc(Cl)c1)c1ccccc1 | 0% | . | -25% | . | -3% | -79*
Cc1ccc2c(c1)CCCN2CC(=O)N(C)c1c(N)n(Cc2ccccc2)c(=O)[nH]c1=O | -25% | -13% | -3% | 0% | -15% | 0
CC(=O)OC(C)(C)/C=C/C(=O)[C@](C)(O)C1[C@H](O)C[C@@]2(C)C3CC=C4C(C[C@H](O)C(=O)C4(C)C)[C@]3(C)C(=O)C[C@]12C (some centres undefined) | 28µM* | . | 2.5µM* | . | 0.5µM* | .
CCOc1ccc(N2C(=O)C(c3nnnn3C(C)(C)C)N(Cc3ccc(OC)c(OC)c3)C2=O)cc1 (centres undefined) | . | . | . | . | . | -6
O=C(COC(=O)c1ccc(Cl)nc1)NNC(=O)c1ccc(Br)cc1 | -1% | . | . | . | . | 24
C=CCn1c(C(C)C)nc2ccccc21 | -9% | -2%[46.1 µM] | -19% | -18%[46.1 µM] | -15% | -33
O=C(Nc1nccs1)NC1CCCCC1 | 33% | 13% | . | 1% | . | 36
COc1ccc(CC(N)c2csc(NC(=O)Nc3cccc(C(F)(F)F)c3)n2)cc1 (centres undefined) | -15% | . | 14µM* | . | ? | -39
O=C(NCCn1cc(SCc2ccc(C(F)(F)F)cc2)c2ccccc21)c1ccccc1F | ? | -23%[46.1 µM] | -13% | -2%[46.1 µM] | -5% | -14

Source: PubChem BioAssay
